IL-1B inflam inh: qHTS for Inhibitors of Inflammasome Signaling: IL-1-beta AlphaLISA Primary Screen; 360,000 compounds, 4.7% hits; activity change, % at 57.5 µM; THP-1 LPS/ATP IL-1B secretion, AlphaLISA, 16 h; active compounds read low; AID 743279, 2014; in the data active means activity change below about -50%; inconclusive means mostly about -30% to -49%; further: on the % scale 0 is the no-effect control and ±100 the full control effect
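THP-1 cells pretreated 1 hr with compounds (up to 57.5 uM final), then stimulated with LPS (250 ng/mL final) plus ATP (1.25 mM final); secreted IL-1B measured by AlphaLISA after 16 hr, decreased signal indicating inhibition.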
BCR signal inh: qHTS Assay to Find Inhibitors of Chronic Active B-Cell Receptor Signaling | 340,000 compounds, 0.05% hits | ABC-DLBCL IkBa-CBG/CBR reporter, luminescence ratio, 4 h | Potency, µM (series often up to 46.1 µM), inactives show at the top dose activity change, negative = inhibition, usual class: inhibitors; active means well fitted inhibition curve with a large enough effect in the signal ratio, with a control signal flat, not every such curve was filed as active; inconclusive means small, poorly fitted or top-dose-only effect, or effect the other way, or a change in a side signal; the % refers to the signal ratio;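 further: potency means the concentration at half of the fitted maximal effect; plate controls were basal doxycycline-induced cells for no effect and cells given 10 µM MG132 for full effect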
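Cell line TMD8 (human ABC DLBCL), stably expressing tet-inducible CBG68-IkBa fusion and CBR; IMDM/0.5% FBS; cpd up to 46 uM; dox induction, 4 h, 37C/5% CO2; dual luminescence; green/red ratio; MG132 control.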
MCF10A rerep: A quantitative high throughput screen for small molecules that induce DNA re-replication in MCF 10a normal breast cells. MCF 10A DNA re-replication, Hoechst nuclear intensity, 48 h. Potency, µM (highest dose often 46.1 µM), for inactives: at the top dose activity, positive = re-replication, actives largely listed as activators. 350,000 compounds, 2.9% hits; further: potency means the concentration at half of the fitted maximal effect; % of control where 0% means no effect; nearly all actives have a fitted effect of over 50% in size
DT40 TDP1 no CPT: qHTS for Inhibitors of human tyrosyl-DNA phosphodiesterase 1 (TDP1): qHTS in cells in absence of CPT; DT40 Tdp1-/- hTDP1 cells, no CPT, ATP luminescence, 48 h; Potency, µM (doses to about 46.2 µM), for the others: at the top dose activity change, negative = growth inhibition, usual class: inhibitors; AID 686978, 2013; 420,000 compounds, 15% hits; further: potency means the concentration at half of the fitted maximal effect; on the % scale 0 is the no-effect control and ±100 the full control effect; nearly all actives have a fitted effect of over 55% in size
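Growth kinetics read by CellTiter-Glo luminescence after ≥48 hr at 37 °C. Cells: DT40 Tdp1-/- stably carrying human TDP1, 400 per well, compound exposure in the absence of CPT (DMSO vehicle).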
TDP1 cell CPT: qHTS for Inhibitors of human tyrosyl-DNA phosphodiesterase 1 (TDP1): qHTS in cells in presence of CPT. 420,000 compounds, 12% hits. chicken DT40 Tdp1-/-;hTDP1 cells + 20 nM CPT, ATP luminescence, 48 h. Potency, µM (titrated, usually from 46.2 µM), without a hit: at the highest dose activity change, negative = growth inhibition, actives largely listed as inhibitors. AID 686979, 2013; further: potency means the concentration at half of the fitted maximal effect; on the % scale 0 is the no-effect control and ±100 the full control effect; nearly all actives have a fitted effect of over 55% in size
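Chicken DT40 Tdp1-/- cells stably complemented with human TDP1 were seeded at 400 cells/well in medium containing 20 nM camptothecin, exposed to pin-transferred compounds, and grown at 37 °C for at least 48 hr. Viability was read as ATP luminescence.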
SW480 rerep: A quantitative high throughput screen for small molecules that induce DNA re-replication in SW480 colon adenocarcinoma cells; SW480 DNA re-replication, Hoechst DNA content imaging, 48 h; Potency, µM (doses to about 46.1 µM), for the others: at the top dose re-replication activation, usual class: activators; 340,000 compounds, 1.8% hits; further: potency means the concentration at half of the fitted maximal effect; % of control where 0% means no effect; nearly all actives have a fitted effect of over 55% in size
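Compounds, transferred as 23 nL by pin tool, were incubated with cells for 48 hr; DNA content per nucleus was then quantified by Hoechst staining and fluorescence plate imaging.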
Active calls of the source: *. Compounds with a hit are over-represented: about 19% of the library has one in this group of screens. Unless noted, the call rests on the fitted dose curve; in most records, active means well fitted curve in the direction sought with a large enough effect; inconclusive means small, poorly fitted or top-dose-only effect, or another doubt; inactive means no such curve, though single readings can be large; an effect the other way counts as inactive or inconclusive.

O=C(NCc1cccc(F)c1)c1ccccc1NC(=O)c1nsc2ccccc12 was read as DT40 TDP1 no CPT 23µM* and TDP1 cell CPT inconclusive.
CC(C)Cn1c2c(c(O)c(C(=O)Nc3nccs3)c1=O)CCCC2 was read as IL-1B inflam inh 8, BCR signal inh 4%, MCF10A rerep 7%, DT40 TDP1 no CPT inconclusive, TDP1 cell CPT 16µM* and SW480 rerep inconclusive.
For O=C(Nc1ccc(NC(=O)c2ccco2)nc1)c1ccco1 the results were IL-1B inflam inh -7, BCR signal inh inconclusive, MCF10A rerep -9%, DT40 TDP1 no CPT -19%, TDP1 cell CPT -2% and SW480 rerep 0%.
For CC(NC(=O)C1CCC(CNc2c(N3CCCCC3)c(=O)c2=O)CC1)c1ccccc1 (stereo not drawn) the results were IL-1B inflam inh -14, BCR signal inh inconclusive, MCF10A rerep -4%, DT40 TDP1 no CPT -12%, TDP1 cell CPT 19% and SW480 rerep -4%.
Screening CC(C)CCN1CCN(CCCn2cccn2)CC1CCO (stereo not drawn) returned IL-1B inflam inh -1, BCR signal inh inconclusive, MCF10A rerep -4%, DT40 TDP1 no CPT 20%, TDP1 cell CPT 0% and SW480 rerep -15%.
For CC1=C(C(=O)OC2CCCC2)C(c2c(Cl)cccc2Cl)CC(=O)N1 (stereo not drawn) the results were DT40 TDP1 no CPT 26µM* and TDP1 cell CPT inconclusive.
For O=C(NC1CCCCC1)C(c1ccc2ncccc2c1)N(Cc1ccc2c(c1)OCO2)C(=O)c1cccs1 (stereo not drawn) the results were IL-1B inflam inh -69*, BCR signal inh inconclusive, MCF10A rerep -4%, DT40 TDP1 no CPT inconclusive, TDP1 cell CPT 18µM* and SW480 rerep -6%.
For COc1ccc(NC(=O)c2cc(C3CCCCN3S(=O)(=O)c3ccc(F)cc3F)on2)c(C)c1 (stereo not drawn) the results were IL-1B inflam inh -19, DT40 TDP1 no CPT 15µM* and TDP1 cell CPT inconclusive.
CCNc1nc(-c2sc(NC(=O)C(C)(C)C)nc2C)c(-n2cc(-c3ccccc3)nn2)s1 was read as IL-1B inflam inh -77*, DT40 TDP1 no CPT 7.3µM* and TDP1 cell CPT 10µM*.
Screening COc1ccc(CNC(=O)c2ccc3nc(-c4ccc(F)cc4)c(-c4ccc(F)cc4)nc3c2)cc1 returned BCR signal inh inconclusive, DT40 TDP1 no CPT -27% and TDP1 cell CPT -20%.
C=Cc1c(C)c2cc3nc(cc4[nH]c(cc5nc(cc1[nH]2)C(C)=C5CCC(=O)O)c(CCC(=O)OC)c4C)[C@@]1(C)C3=CC=C(C(=O)OC)[C@H]1C(=O)OC (tested in a mixture with another compound) was read as MCF10A rerep 7% and SW480 rerep -1%.
`C=CCc1c(C)[nH]c2c(OC)cccc2c1=S` gave IL-1B inflam inh 8, BCR signal inh -3%, MCF10A rerep 0%, DT40 TDP1 no CPT 18µM*, TDP1 cell CPT 13µM* and SW480 rerep -97%.

Screens (PubChem)
